PubChem BioAssay AID1159580 (chemical genetic matrix, 2015)
Values joined by “and” are separate entries in the source; they are usually repeats but may differ in a detail not shown here. Identical values can stand only once. Screen size: about 5,500 compounds; about 2,000 (36%) were called active. Not shown: some 18% with an inconclusive outcome. No stated cut-off is given here; in the data, active means normalized growth mostly below about 0.91 (no sharp cut-off); inconclusive means no clear call, values can overlap the other calls; inactive means mostly above about 0.92. The list shows a part of the results.

Test: chemical genetic growth profiling, strain panel (AID 1159580);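 further: tested at 20 µM; growth read once vehicle control cultures reached saturation at 30 °C; 1 = growth at the plate median or of vehicle wells; lower values mean less growth of the strain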
Conditions: S. cerevisiae deletion strains, growth OD

Measured: normalized growth

CCNC(=O)CC[C@H](N)C(=O)O
inactive: locus YAL021C, strain ccr4, hits give low values 0.995 | locus YAL026C, strain drs2, hits give low values 1 | locus YAL030W, strain snc1, hits give low values 0.998 | locus YBL061C, strain skt5, hits give low values 0.993 | locus YBR009C, strain hhf1, hits give low values 1.02 | locus YBR021W, strain FUR4, hits give low values 1.03 | locus YBR023C, strain chs3, hits give low values 0.993 | locus YBR171W, strain sec66, hits give low values 1 | locus YBR229C, strain ROT2, hits give low values 0.991 | locus YBR231C, strain swc5, hits give low values 0.997 | locus YBR279W, strain paf1, hits give low values 1 | locus YCL011C, strain gbp2, hits give low values 1 | locus YCL016C, strain dcc1, hits give low values 0.996 | locus YCL029C, strain bik1, hits give low values 0.988 | locus YCL061C, strain MRC1, hits give low values 1 | locus YCL069W, strain vba3, hits give low values 1.01 | locus YCR088W, strain abp1, hits give low values 1 | locus YDL005C, strain med2, hits give low values 0.986 | locus YDL035C, strain GPR1, hits give low values 1.04 | locus YDL040C, strain nat1, hits give low values 0.998 | locus YDL074C, strain BRE1, hits give low values 1.02 | locus YDL101C, strain DUN1, hits give low values 0.965 | locus YDL134C, strain PPH21, hits give low values 1.01 | locus YDL185W, strain tfp1, hits give low values 0.996 | locus YDL192W, strain arf1, hits give low values 1 | locus YDR001C, strain nth1, hits give low values 0.997 | locus YDR069C, strain doa4, hits give low values 1.03 | locus YDR101C, strain arx1, hits give low values 1 | locus YDR137W, strain rgp1, hits give low values 1.01 | locus YDR159W, strain sac3, hits give low values 0.992 | locus YDR162C, strain NBP2, hits give low values 1.03 | locus YDR195W, strain ref2 0.994 | locus YDR297W, strain sur2, hits give low values 0.99 | locus YDR318W, strain mcm21, hits give low values 0.999 | locus YDR334W, strain swr1, hits give low values 1 | locus YDR335W, strain msn5, hits give low values 1 | locus YDR388W, hits give low values 1 | locus YDR392W, strain spt3, hits give low values 0.991 | locus YDR502C, strain sam2, hits give low values 0.999 | locus YEL003W, strain gim4, hits give low values 1.01 | locus YEL037C, strain rad23, hits give low values 0.996 | locus YEL061C, strain CIN8 (second series), hits give low values 1 | locus YEL061C, strain CIN8, hits give low values 0.999 | locus YER015W, strain faa2, hits give low values 1.01 | locus YER016W, strain bim1, hits give low values 0.991 | locus YER110C, hits give low values 0.981 | locus YER111C, strain swi4, hits give low values 1 | locus YER155C, strain BEM2 (second series), hits give low values 0.99 | locus YER155C, strain BEM2, hits give low values 0.974 | locus YER167W, strain BCK2, hits give low values 0.995 | locus YFR010W, strain ubp6, hits give low values 1 | locus YGL078C, strain dbp3, hits give low values 0.988 | locus YGL086W, strain mad1, hits give low values 1 | locus YGL167C, strain pmr1, hits give low values 0.997 | locus YGL173C, strain kem1, hits give low values 0.996 | locus YGL227W, strain vid30, hits give low values 0.992 | locus YGL240W, strain doc1, hits give low values 1 | locus YGL248W, strain PDE1, hits give low values 1 | locus YGL253W, strain hxk2, hits give low values 1 | locus YGR135W, strain pre9, hits give low values 1.01 | locus YGR252W, strain gcn5, hits give low values 1.04 | locus YHR013C, strain ard1, hits give low values 0.987 | locus YHR027C, strain rpn1, hits give low values 1.01 | locus YHR030C, strain SLT2, hits give low values 0.999 and 1.01 | locus YHR079C, strain IRE1 (second series), hits give low values 0.997 | locus YHR079C, strain IRE1, hits give low values 1.04 | locus YHR094C, strain hxt1, hits give low values 0.989 | locus YHR129C, strain ARP1, hits give low values 0.995 | locus YHR142W, strain chs7, hits give low values 1.01 | locus YHR200W, strain rpn10, hits give low values 0.994 | locus YIL066C, strain RNR3, hits give low values 1.04 | locus YIL073C, strain SPO22, hits give low values 0.979 | locus YIL125W, strain kgd1, hits give low values 0.995 | locus YIR030C, strain dcg1, hits give low values 0.994 | locus YJL092W, strain hpr5, hits give low values 0.993 | locus YJL095W, strain BCK1 (second series), hits give low values 0.99 | locus YJL095W, strain BCK1, hits give low values 1 and 1.04 | locus YJL115W, strain asf1, hits give low values 0.999 | locus YJL129C, strain trk1, hits give low values 0.999 | locus YJL134W, strain LCB3, hits give low values 0.998 | locus YJL154C, strain vps35, hits give low values 1 | locus YJL164C, strain tpk1, hits give low values 1.01 | locus YJL166W, strain qcr8, hits give low values 1 | locus YJL168C, strain set2, hits give low values 0.991 | locus YJL187C, strain SWE1 (second series), hits give low values 0.996 | locus YJR043C, strain POL32, hits give low values 1.05 | locus YJR066W, strain TOR1, hits give low values 0.958 | locus YJR075W, strain HOC1, hits give low values 0.995 | locus YKL009W, strain mrt4, hits give low values 0.986 | locus YKL068W, hits give low values 0.987 | locus YKL085W, strain MDH1 (second series), hits give low values 1.02 | locus YKL085W, strain MDH1, hits give low values 1.02 | locus YKL160W, strain elf1, hits give low values 0.999 | locus YKR001C, strain vps1, hits give low values 1 | locus YKR026C, strain gcn3, hits give low values 1 | locus YKR091W, strain srl3, hits give low values 1 | locus YLL001W, strain dnm1, hits give low values 0.997 | locus YLL026W, hits give low values 0.993 | locus YLL041C, strain sdh2, hits give low values 1 | locus YLR027C, strain aat2, hits give low values 0.997 | locus YLR039C, strain RIC1, hits give low values 1.03 | locus YLR058C, strain SHM2, hits give low values 0.998 | locus YLR102C, strain apc9, hits give low values 0.987 | locus YLR113W, strain HOG1, hits give low values 1.02 | locus YLR221C, strain rsa3, hits give low values 1.01 | locus YLR258W, strain gsy2, hits give low values 0.994 | locus YLR262C, strain YPT6 (second series), hits give low values 0.984 | locus YLR262C, strain YPT6, hits give low values 1.04 | locus YLR268W, strain sec22, hits give low values 0.986 | locus YLR320W, strain mms22, hits give low values 0.999 | locus YLR330W, strain CHS5, hits give low values 1.01 | locus YLR342W, strain FKS1 (second series), hits give low values 1.03 | locus YLR342W, strain FKS1, hits give low values 1.02 | locus YLR357W, strain rsc2, hits give low values 0.962 | locus YLR370C, strain arc18, hits give low values 1 | locus YLR371W, strain rom2, hits give low values 0.989 | locus YLR384C, strain iki3, hits give low values 0.982 | locus YLR418C, strain cdc73, hits give low values 1.02 | locus YML016C, strain PPZ1, hits give low values 0.993 | locus YML032C, strain rad52, hits give low values 1.01 | locus YML120C, strain ndi1, hits give low values 1 | locus YML124C, strain tub3, hits give low values 0.996 | locus YMR058W, strain fet3, hits give low values 0.999 | locus YMR078C, strain ctf18, hits give low values 0.996 | locus YMR125W, strain sto1, hits give low values 0.996 | locus YMR129W, hits give low values 0.991 | locus YMR205C, strain PFK2, hits give low values 1.01 | locus YMR223W, strain ubp8, hits give low values 1.01 | locus YMR231W, strain pep5, hits give low values 1 | locus YMR263W, strain SAP30, hits give low values 0.989 | locus YMR307W, strain GAS1, hits give low values 1.06 | locus YNL067W, strain RPL9B, hits give low values 0.984 | locus YNL071W, strain lat1, hits give low values 1 | locus YNL183C, strain NPR1, hits give low values 0.953 | locus YNL209W, strain ssb2, hits give low values 1.01 | locus YNL233W, strain BNI4, hits give low values 1.01 | locus YNL248C, strain rpa49, hits give low values 1 | locus YNL250W, strain rad50, hits give low values 0.975 | locus YNL271C, strain bni1, hits give low values 0.999 | locus YNL298W, strain CLA4, hits give low values 0.995 | locus YNL307C, strain MCK1, hits give low values 0.992 | locus YNL322C, strain KRE1 (second series), hits give low values 0.979 | locus YNR049C, strain mso1, hits give low values 0.984 | locus YNR052C, strain pop2, hits give low values 0.998 | locus YOL006C, strain TOP1, hits give low values 1.07 | locus YOL012C, strain htz1 1.05 | locus YOL147C, strain pex11, hits give low values 0.998 | locus YOR001W, strain rrp6, hits give low values 1 | locus YOR061W, strain CKA2, hits give low values 1 | locus YOR069W, strain VPS5, hits give low values 0.988 | locus YOR070C, strain gyp1, hits give low values 1.01 | locus YOR080W, strain dia2, hits give low values 0.99 | locus YOR083W, strain WHI5, hits give low values 0.998 | locus YOR106W, strain vam3, hits give low values 1.01 | locus YOR136W, strain idh2, hits give low values 0.983 | locus YOR144C, strain elg1, hits give low values 0.995 | locus YOR184W, strain ser1, hits give low values 1 | locus YOR231W, strain MKK1, hits give low values 1.02 | locus YOR265W, strain rbl2, hits give low values 0.991 | locus YOR270C, strain vph1, hits give low values 1.04 | locus YOR290C, strain snf2, hits give low values 1 | locus YOR316C, strain cot1, hits give low values 0.99 | locus YPL051W, strain arl3, hits give low values 0.996 | locus YPL055C, strain LGE1, hits give low values 1.03 | locus YPL078C, strain atp4, hits give low values 0.991 | locus YPL106C, strain sse1, hits give low values 0.984 | locus YPL240C, strain hsp82, hits give low values 1.01 | locus YPL256C, strain CLN2, hits give low values 1.01 | locus YPR119W, strain clb2, hits give low values 1.01 | locus YPR141C, strain kar3, hits give low values 0.985 | locus YPR163C, strain tif3, hits give low values 0.995 | locus YPR167C, strain met16, hits give low values 0.998 | strain wtn01, hits give low values 0.989
